Consider 14 molecules from PubChem BioAssay.

Structures are written as SMILES. Calls of active or inactive are those of the source. Unless noted, the rule behind the calls is not given here.

For test [1], the system named is Wnt5a (protein binding on small-molecule microarray). The test is described as follows: Wnt5a binders on small-molecule microarray, primary screen, biophysical, 635/667 nm fluorescence (AID 1142).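 Note: fluorescence read at 667 nm with signal to noise per printed feature.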 The conditions noted are these: 635 nm fluorescence, higher = more signal.
A short description of test [2]: cell viability in Huh7 cells, primary screen, cytotoxicity control for HCV replication inhibitor project, CellTiter-Glo luminescence, basal, 48 h (AID 1143).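 Note: Huh7 hepatoma cells carrying a hepatitis C replication reporter with no stimulus; test concentration not given here.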 The conditions noted are these: Huh7 HCV replicon, higher = more signal, called active from +8 up or from −8 down. For orientation: Cellular ATP, detected with luciferase, serves as a proxy for viable cell number.

Test [3] can be described thus: P. aeruginosa biofilm formation inhibitors, primary screen, PAO1 strain, BacTiter-Glo luminescence, LB-PBS (AID 1144). To be noted: 12 h, higher = more signal.
Test [4] can be described thus: CREB reporter modulators without forskolin, primary screen, cell-based, PC12, CRE-LacZ reporter, unstimulated (AID 1145). To be noted: no forskolin, luminescence, 4.5 h, higher = more signal, called active from +8 up or from −8 down.
Test [5] can be described thus: CREB reporter modulators under forskolin, primary screen, cell-based, PC12, CRE-LacZ reporter, forskolin-stimulated (AID 1146).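 Note: PC12 cells with 6xCRE LacZ reporter stimulated by forskolin 10 µM; beta-galactosidase reporter signal reflecting CREB driven transcription.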 The conditions noted are these: luminescence, 4.5 h, higher = more signal, called active from +8 up or from −8 down.
The target of test [6] is Streptavidin (Streptomyces avidinii) (UniProt P22629). Put plainly: streptavidin binders on small-molecule microarray, primary screen, artefact control for SMM compound annotation, biophysical, 635/667 nm fluorescence (AID 1147).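 Note: signal reflects streptavidin binding to arrayed compounds as a control protein.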 To be noted: streptavidin binding, higher = more signal.
Sequence of Streptavidin (Streptomyces avidinii) (P22629 whole entry, looked up): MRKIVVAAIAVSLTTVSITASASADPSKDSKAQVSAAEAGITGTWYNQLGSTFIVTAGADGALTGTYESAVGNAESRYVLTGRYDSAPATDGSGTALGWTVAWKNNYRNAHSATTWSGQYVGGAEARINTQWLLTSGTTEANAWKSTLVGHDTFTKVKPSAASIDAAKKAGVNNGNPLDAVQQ
Test [7] in a line: small-molecule binders of probe aInhba, primary screen, biochemical, small-molecule microarray, 635/667 nm fluorescence (AID 1148).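 Note: score merges 667nm spot fluorescence with signal-to-noise for antibody binding to printed compounds.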 The conditions noted are these: higher = more signal.
Test [8] deals with Torsin-1A (Homo sapiens) (UniProt O14656). The test is described as follows: torsin A binders from cell lysate, primary screen, small-molecule microarray, wild-type, 635/667 nm (AID 1149). The conditions noted are these: COS7 hTOR1A-WT lysate, 635 nm fluorescence, higher = more signal.
Sequence of Torsin-1A (Homo sapiens) (O14656 whole entry, looked up): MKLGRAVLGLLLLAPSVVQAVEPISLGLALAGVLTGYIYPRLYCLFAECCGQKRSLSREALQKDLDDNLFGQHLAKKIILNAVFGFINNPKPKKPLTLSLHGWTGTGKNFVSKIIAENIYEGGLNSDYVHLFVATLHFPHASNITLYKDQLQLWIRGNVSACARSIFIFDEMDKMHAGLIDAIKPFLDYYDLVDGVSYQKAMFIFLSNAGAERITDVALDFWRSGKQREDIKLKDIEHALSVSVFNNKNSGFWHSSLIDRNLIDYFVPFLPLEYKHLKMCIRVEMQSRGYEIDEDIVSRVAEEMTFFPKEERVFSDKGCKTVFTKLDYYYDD
Test [9] has the same target. The test is described as follows: small-molecule binders of mutant TOR1A in lysate, primary screen, cell lysate, small-molecule microarray, COS7 lysate, 635/667 nm fluorescence (AID 1150).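 Note: score pools 667 nm emission and signal to noise measuring lysate protein binding.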 To be noted: COS7 hTOR1A mutant lysate, 635 nm fluorescence, higher = more signal.
Test [10] relates to Sonic hedgehog protein (Shh). Put plainly: small-molecule binders of Shh protein, primary screen, biochemical, small-molecule microarray, 635/667 nm fluorescence (AID 1151).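 Note: Shh protein binding to compounds spotted on small-molecule microarray slides; score combines spot fluorescence intensity with signal-to-noise across triplicate slides.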 To be noted: small-molecule microarray binding, 635 nm fluorescence; higher = more signal.

Take `Cc1ccc(S[C@]2(C(=O)O)CC(=O)N(Cc3ccccc3C(F)(F)F)[C@@H]2c2ccc(CO)cc2)cc1`: the composite z-score in test [1] is -0.297; in test [6] it was -0.655; in test [7], -0.113; in the test with Torsin-1A (Homo sapiens) [8], 0.0183; with Torsin-1A (Homo sapiens) [9] it was 1.46; in [10], -1.1. The z-score was 0.455 (inactive) in [2], 0.231 (inactive) in test [3], 0.0279 (inactive) in test [4] and -0.369 (inactive) in [5].
As to `COC(=O)[C@@]1(Cc2ccccc2)[C@H]2c3cc(C(=O)N4CCCC4)n(Cc4ccc(OC(F)(F)F)cc4)c3C[C@H]2CN1C(=O)c1ccccc1`, the composite z-score was 1.01 in test [1]; 1.64 in test [6]; 1.08 in test [7]; -0.429 with Torsin-1A (Homo sapiens) [8]; 0.969 with Torsin-1A (Homo sapiens) [9]; -1.44 in [10]. In addition, the z-score in [2] is -2.44 (inactive); in test [3], 0.0853 (inactive); in test [4], 2.49 (inactive); in test [5], 2.25 (inactive).
Take `Cc1ccc(N2C(=O)c3ccccc3[C@](C)(C(=O)NC(C)C)[C@@H]2c2ccc(CO)cc2)nc1`: the composite z-score in test [1] is -0.281; in test [6], -1.78; in test [7], -0.289; in the test with Torsin-1A (Homo sapiens) [8] it was -3.17; with Torsin-1A (Homo sapiens) [9], 0.758; in test [10] it was -0.974. Moreover, the z-score is 0.328 (inactive) in test [2], 0.306 (inactive) in [3], 0.155 (inactive) in test [4] and 0.521 (inactive) in test [5].
For `C=C(COC)C(=O)CC[C@H](OC(=O)c1ccccc1-c1ccccc1C(=O)O)c1ccc(CO)o1`, the composite z-score in test [1] was 0.634; in [6] it was -0.451; in test [7], -0.179; with Torsin-1A (Homo sapiens) [8], 0.507; with Torsin-1A (Homo sapiens) [9], 1.79; in [10] it was 1.69. The z-score was 0.465 (inactive) in test [2], -0.39 (inactive) in test [3], 0.434 (inactive) in [4] and 0.964 (inactive) in [5].
Regarding `C=CCC(OC(C)=O)[C@@H]1[C@@H](N(Cc2cccc3ccccc23)C(=O)c2ccc(C)cc2)c2cc(OCCCO)ccc2N1C(=O)c1ccc2ccccc2c1` (stereo not given in full), the composite z-score in [1] worked out at 0.0228; in test [6], 0.128; in test [7], 0.0797; in the test with Torsin-1A (Homo sapiens) [8], 0.196; with Torsin-1A (Homo sapiens) [9] it was 0.792; in test [10] it was 0.788. In addition, the z-score in test [2] was -0.487 (inactive); in [3], -0.412 (inactive); in [4], 1.22 (inactive); in [5] it was 0.197 (inactive).
Consider `Cc1ccc(S[C@]2(C(=O)NCCN3CCOCC3)CC(=O)N(C3Cc4ccccc4C3)[C@@H]2c2ccc(CO)cc2)cc1`, for which the composite z-score in test [1] was -0.2; in test [6] it was -0.994; in test [7], -0.125; in the test with Torsin-1A (Homo sapiens) [8] it was 0.0023; in the test with Torsin-1A (Homo sapiens) [9], 0.206; in [10] it was -0.393. For the same molecule, the z-score in test [2] was -0.73 (inactive); in test [3] it was -0.396 (inactive); in [4] it was -0.152 (inactive); in [5], 1.3 (inactive).
For the molecule `C=C(CCCC)/C(=C/C[C@H](OC(=O)c1ccncc1)c1ccc(CO)o1)c1cc(C(=O)OC)ccc1OC`, the composite z-score in [1] came out at 0.0136; in test [6], 0.551; in test [7], 0.221; with Torsin-1A (Homo sapiens) [8] it was 0.428; with Torsin-1A (Homo sapiens) [9], 0.646; in test [10] it was 1.63. The z-score was -0.441 (inactive) in test [2], -0.525 (inactive) in test [3], 0.201 (inactive) in test [4] and 2.68 (inactive) in test [5].
Take `Cc1ccc(-c2cccc(=O)o2)cc1`: the composite z-score in test [1] was 0.796; in test [6] it was -0.317; in test [7], -0.0523; in the test with Torsin-1A (Homo sapiens) [8], -0.495; with Torsin-1A (Homo sapiens) [9], -0.173; in test [10], -0.0613. Also, the z-score is -0.0525 (inactive) in test [2], 1.07 (inactive) in test [3], -0.322 (inactive) in test [4] and 0.699 (inactive) in test [5].
In the case of `CN(C)C(=O)[C@@]1(CCC(=O)OC(C)(C)C)COC(c2ccc(OCCCO)cc2)=N1`, the composite z-score in test [1] is 0.0507; in test [6], -0.354; in [7], 0.174; in the test with Torsin-1A (Homo sapiens) [8], 0.445; with Torsin-1A (Homo sapiens) [9], 1.45; in [10] it was -0.942. For the same molecule, the z-score in [2] was -0.196 (inactive); in test [3], -0.478 (inactive); in test [4], -0.277 (inactive); in test [5], 0.855 (inactive).
`CCCN1C(=O)[C@@]2(Cc3ccccc3)N=C(c3ccc(OCCCO)cc3)O[C@H]2c2ccccc21`: the composite z-score is 0.421 in test [1]; -0.0407 in [6]; 0.215 in [7]; 1.06 with Torsin-1A (Homo sapiens) [8]; 0.884 with Torsin-1A (Homo sapiens) [9]; 1.72 in [10]. For the same molecule, the z-score in test [2] was -5.03 (inactive); in test [3], -0.657 (inactive); in test [4], 1.61 (inactive); in [5], -0.979 (inactive).
With `O=C1O[C@H](c2ccccc2)[C@H](c2ccccc2)N2[C@H]1[C@@H](C(=O)N1CCCCCCC1)[C@]1(C(=O)Nc3ccc(C#CCCO)cc31)[C@H]2c1ccc(OCCO)cc1`, the composite z-score in test [1] stood at 2.02; in [6], 4.02; in [7], 1.82; with Torsin-1A (Homo sapiens) [8] it was 3.41; in the test with Torsin-1A (Homo sapiens) [9], 3.46; in test [10], 2.35. The z-score in [2] was -2.18 (inactive); in test [3], 0.278 (inactive); in test [4], -1.42 (inactive); in [5], -0.757 (inactive).
In the case of `C#CCOC(=O)N[C@H](C=CCCCC)c1ccccc1`, the composite z-score is -0.0582 in [1]; 0.335 in test [6]; 0.0714 in test [7]; 0.28 with Torsin-1A (Homo sapiens) [8]; 0.0584 with Torsin-1A (Homo sapiens) [9]; -0.13 in [10]. Moreover, the z-score in test [2] was -0.342 (inactive); in [3], -0.604 (inactive); in [4] it was 0.197 (inactive); in [5], 0.488 (inactive).
Take `[N-]=[N+]=NCc1ccccc1C[C@]1(C(=O)NCCN2CCOCC2)COC(c2ccc(OCCCO)cc2)=N1`: the composite z-score in test [1] was 0.315; in [6] it was 0.837; in test [7], 0.161; with Torsin-1A (Homo sapiens) [8] it was 0.969; with Torsin-1A (Homo sapiens) [9], 0.645; in test [10], -0.204. Also, the z-score is -2.41 (inactive) in [2], -0.0639 (inactive) in [3], 2.64 (inactive) in [4] and -0.664 (inactive) in [5].
Take `COC(=O)[C@@]1(Cc2ccc(F)cc2)[C@H]2c3cc(C(=O)N(C)C)n(Cc4ccc(C)c(F)c4F)c3C[C@H]2CN1C(=O)c1ccccc1`: the composite z-score in test [1] is 0.152; in [6], 0.993; in test [7], 0.651; in the test with Torsin-1A (Homo sapiens) [8], 0.123; with Torsin-1A (Homo sapiens) [9] it was 0.432; in test [10], -0.553. Moreover, the z-score is -1.47 (inactive) in test [2], 0.563 (inactive) in test [3], 0.0041 (inactive) in test [4] and 0.204 (inactive) in test [5].
